This passage reports AC50 and outcome results from PubChem BioAssay (EPA / NIEHS).

The term AC50 denotes the concentration giving half of the maximal activity seen.

The source made the active and inactive calls. How the source made its calls: active means hit-call score of the fitted dose curve at least 0.9, where 1 is the maximum; inactive means score below 0.9.

A short description of test [1]: ATG_PXRE_CIS: Attagene CIS-FACTORIAL HepG2 Assay for human Pregnane X Receptor Element (PXRE) (AID 2282957). The note with it: HepG2 Attagene CIS-FACTORIAL PXRE reporter, mRNA; actives raise or lower the signal. The method in brief:
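Transiently transfected HepG2 cells were dosed and incubated for 24 h. RNA was then isolated, DNase-treated, reverse-transcribed and reporter sequences amplified. Labeled, HpaI-digested fragments were quantified by capillary electrophoresis against DMSO.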

The nature of test [2]: ATG_PPRE_CIS: Attagene CIS-FACTORIAL HepG2 Assay for human Peroxisome Proliferator-activated Response Element (PPRE) (AID 2282958). The settings on record: HepG2 PPRE cis-element reporter, Attagene transcription factor profiling; actives raise or lower the signal. The gist of the method: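 Read-out: fluorescent reporter mRNA fragments resolved by capillary electrophoresis after RT-PCR. HepG2 cells carried transiently transfected PPRE-driven cis reporter constructs and were dosed for 24 h; gain or loss of signal fitted relative to DMSO.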

The nature of test [3]: ATG_Sox_CIS: Attagene CIS-FACTORIAL HepG2 Assay for human SRY-box transcription factor (SOX) (AID 2282960). The note with it: HepG2 Attagene cis-factorial SOX reporter, mRNA; actives raise or lower the signal. The gist of the method: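 Read-out: fluorescent RT-PCR products of SOX1-linked reporter transcripts resolved by capillary electrophoresis, fitted bidirectionally against DMSO. Transiently transfected HepG2 cells, 24 h after chemical exposure, endogenous transcription factor activity.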

In test [4] the target is Transcription factor Sp1 (Homo sapiens) (UniProt P08047). As to the kind of experiment: ATG_Sp1_CIS: Attagene CIS-FACTORIAL HepG2 Assay for human Specificity Protein 1 (Sp1) (AID 2282961). The note with it: HepG2 Sp1 cis-reporter transcription, actives raise or lower the signal. The method in brief: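 Read-out: fluorescence of 6-FAM-labeled, HpaI-digested RT-PCR products separated by capillary electrophoresis. HepG2 cells carried transfected cis-element reporter units and were exposed to chemicals for 24 h; gain or loss of signal fitted relative to DMSO.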
Chain of Transcription factor Sp1 (Homo sapiens) (P08047 whole entry, looked up): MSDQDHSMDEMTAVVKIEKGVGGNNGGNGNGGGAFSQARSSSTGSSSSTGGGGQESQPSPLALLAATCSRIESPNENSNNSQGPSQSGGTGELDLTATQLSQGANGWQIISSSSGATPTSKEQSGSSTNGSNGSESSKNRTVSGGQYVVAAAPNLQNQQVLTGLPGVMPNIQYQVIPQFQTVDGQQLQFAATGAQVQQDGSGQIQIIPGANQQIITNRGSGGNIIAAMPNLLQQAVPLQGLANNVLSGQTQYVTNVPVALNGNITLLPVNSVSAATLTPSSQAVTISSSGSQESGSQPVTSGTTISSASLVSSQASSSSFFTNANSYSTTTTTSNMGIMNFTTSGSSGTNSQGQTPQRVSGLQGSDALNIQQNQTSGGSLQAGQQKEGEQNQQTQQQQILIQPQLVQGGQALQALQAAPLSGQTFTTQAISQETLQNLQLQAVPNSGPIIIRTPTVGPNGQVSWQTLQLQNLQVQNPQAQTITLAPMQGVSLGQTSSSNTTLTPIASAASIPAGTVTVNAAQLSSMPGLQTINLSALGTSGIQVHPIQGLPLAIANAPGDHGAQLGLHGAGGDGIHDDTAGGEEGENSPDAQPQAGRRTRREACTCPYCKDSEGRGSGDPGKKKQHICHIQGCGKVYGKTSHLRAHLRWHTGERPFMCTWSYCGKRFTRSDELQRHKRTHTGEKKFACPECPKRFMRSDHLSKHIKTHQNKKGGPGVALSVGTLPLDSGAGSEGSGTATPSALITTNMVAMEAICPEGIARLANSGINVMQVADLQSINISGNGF

Test [5] is described as follows: ATG_SREBP_CIS: Attagene CIS-FACTORIAL HepG2 Assay for human Sterol Regulatory Element Binding (SREBP) (AID 2282962). The settings on record: HepG2 Attagene cis-factorial SREBP reporter, mRNA; actives raise or lower the signal. The gist of the method: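 HepG2 cells transiently transfected with multiplexed cis-element reporter units report endogenous transcription factor activity. After 24 h of chemical exposure, reporter mRNA was quantified by RT-PCR, 6-FAM labelling, HpaI digestion and capillary electrophoresis; bidirectional fits used DMSO as baseline.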

In test [6] the target is Signal transducer and activator of transcription 3 (Homo sapiens) (UniProt P40763). Nature of the test: ATG_STAT3_CIS: Attagene CIS-FACTORIAL HepG2 Assay for human Signal Transducer and Activator of Transcription 3 (STAT3) (AID 2282963). The note with it: HepG2, Attagene cis-factorial STAT3 reporter transcription; actives raise or lower the signal. The method in brief:
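Endogenous STAT3-responsive cis-element activity was read in transiently transfected HepG2 cells after 24 h treatment. Reporter transcripts were quantified via RT-PCR and capillary electrophoresis, with DMSO as negative control and bidirectional curve fitting.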

A short description of test [7]: ATG_TA_CIS: Attagene CIS-FACTORIAL HepG2 Assay for human TA Basal Promoter (AID 2282964). The settings on record: HepG2 Attagene CIS-factorial TA basal promoter reporter; actives raise or lower the signal. The method in brief: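 Fluorescence from labelled RT-PCR reporter fragments, separated by capillary electrophoresis, gives the signal. Cells: HepG2 transiently carrying multiple reporter units, 24 h chemical dosing. Gain or loss relative to DMSO.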

Test [8] in a line: ATG_TCF_b_cat_CIS: Attagene CIS-FACTORIAL HepG2 Assay for human T-Cell-Factor with beta-catenin (TCF/b-cat) (AID 2282965). The settings on record: HepG2 TCF/beta-catenin cis-reporter transcription, actives raise or lower the signal. The gist of the method: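 Endogenous TCF/LEF activity read as reporter transcript level via RT-PCR and capillary electrophoresis fluorescence in transfected HepG2, 24 h exposure; gain or loss of signal fitted against DMSO controls.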

A short description of test [9]: ATG_TAL_CIS: Attagene CIS-FACTORIAL HepG2 Assay for human TAL Basal Promoter (AID 2282966).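 Further: background control endpoint measuring basal TAL promoter reporter mRNA not a specific factor.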 The note with it: HepG2 Attagene cis-factorial TAL promoter reporter; actives raise or lower the signal. The gist of the method: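 Readout: reporter mRNA, fluorescence by CE. System: HepG2, transient multi-reporter transfection, endogenous TF activity. Exposure: 24 h. Analysis: bidirectional, DMSO-normalized; background control.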

Test [10] is described as follows: ATG_RORE_CIS: Attagene CIS-FACTORIAL HepG2 Assay for human RAR-related Orphan Receptor Element (RORE) (AID 2282959). The settings on record: HepG2 Attagene cis-factorial RORE reporter, mRNA; actives raise or lower the signal. The method in brief: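 Readout: fluorescent reporter mRNA by RT-PCR plus capillary electrophoresis, 24 h after dosing transfected HepG2 cells. Endogenous transcription factor activity on a cis promoter element is measured. Gain or loss of signal fitted against DMSO.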

Chain of Signal transducer and activator of transcription 3 (Homo sapiens) (P40763 whole entry, looked up): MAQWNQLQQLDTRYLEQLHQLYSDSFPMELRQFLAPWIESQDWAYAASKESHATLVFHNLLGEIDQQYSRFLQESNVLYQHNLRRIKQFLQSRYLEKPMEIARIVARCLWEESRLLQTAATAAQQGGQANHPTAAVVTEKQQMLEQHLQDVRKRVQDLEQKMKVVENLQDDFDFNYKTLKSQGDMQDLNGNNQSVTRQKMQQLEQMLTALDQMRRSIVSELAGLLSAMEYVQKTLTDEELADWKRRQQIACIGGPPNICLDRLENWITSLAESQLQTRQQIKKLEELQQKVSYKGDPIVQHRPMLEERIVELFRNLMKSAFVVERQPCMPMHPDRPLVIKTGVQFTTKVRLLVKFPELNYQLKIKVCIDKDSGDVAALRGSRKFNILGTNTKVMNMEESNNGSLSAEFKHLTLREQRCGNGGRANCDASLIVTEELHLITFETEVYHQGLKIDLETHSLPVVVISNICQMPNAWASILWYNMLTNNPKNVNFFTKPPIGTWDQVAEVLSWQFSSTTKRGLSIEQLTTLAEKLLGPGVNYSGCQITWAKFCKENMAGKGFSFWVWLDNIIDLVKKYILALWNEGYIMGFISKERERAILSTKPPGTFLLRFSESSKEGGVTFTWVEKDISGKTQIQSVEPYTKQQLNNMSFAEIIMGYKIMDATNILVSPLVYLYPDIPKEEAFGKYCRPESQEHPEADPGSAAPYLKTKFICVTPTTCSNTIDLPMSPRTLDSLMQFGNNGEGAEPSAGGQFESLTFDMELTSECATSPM

Take `Clc1cc(C(Cl)(Cl)Cl)cnc1Cl`: the values for the AC50 in [1], in [5] and in test [8] were 8.47 µM (active), 17.5 µM (active) and 8.55 µM (active), respectively. Besides, the outcome in test [2], in test [3], in test [4], in [6], in test [7] and in test [9] was inactive.

`COC(F)(C(F)(F)C(F)(F)F)C(F)(C(F)(F)F)C(F)(F)F` (centres undefined): the compound was classed as inactive in test [1], in test [2], in test [10], in [4], in [5] and in test [6]. Moreover, the compound was classed as inactive in test [7], in test [8] and in test [9].

As for `O=C(O)C1(c2ccc3c(c2)OC[C@H](Cc2ccc(-c4ccccc4)cc2)[C@H]3O)CCCC1`, the compound was called inactive in test [1], in [2], in test [10], in test [6], in [7] and in [8]. In addition, in [9], the compound was classed as inactive.

With `CCN(N=O)C(N)=O`, the result in test [1], in [2], in [10], in test [4], in test [5] and in [6] was inactive. Further, the outcome in test [7], in test [8] and in [9] was inactive.

Regarding `Cc1c([N+](=O)[O-])c(C)c([N+](=O)[O-])c(C(C)(C)C)c1[N+](=O)[O-]`, in test [1], the AC50 is 1.54 µM (active). For the same compound, the compound was classed as inactive in test [2], in test [10], in test [4], in test [5], in test [6] and in [7]. Further, the result in test [8] and in test [9] was inactive.

On to `ClCCCCl`, for which the compound was classed as inactive in [1], in [2], in test [3], in [4], in test [5] and in test [6]. The outcome in [7], in [8] and in [9] was inactive.

Consider `O=C(Nc1ccc(Br)cc1)c1cc(Br)cc(Br)c1O`, for which the results for the AC50 in test [1] and in test [2] were 3.75 µM (active) and 5.26 µM (active), respectively. For the same compound, the compound was classed as inactive in [10], in test [4], in test [5], in [6], in [7] and in test [8]. Moreover, the call in [9] was inactive.

For `C=CC(=O)NC(C)(C)CC(C)=O`, the compound was classed as inactive in test [1], in test [2], in test [10], in test [4], in [6] and in test [7]. Moreover, the result in test [8] and in test [9] was inactive.

On to `C=CC(F)(C(F)(F)F)C(F)(F)C(F)(F)F` (centres undefined), for which the compound was classed as inactive in [1], in [2], in test [3], in test [4], in [5] and in [6]. Besides, the compound was called inactive in test [7], in [8] and in [9].

As to `CCOCn1c(-c2ccc(Cl)cc2)c(C#N)c(Br)c1C(F)(F)F`, the AC50 is 0.46 µM (active) in test [1]; 4.17 µM (active) in [2]; 30.4 µM (active) in [3]; 30.6 µM (active) in test [4]; 49 µM (active) in [5]; 142 µM (active) in test [6]. Also, the AC50 in [8] is 7.11 µM (active). For the same compound, the result in test [7] and in [9] was inactive.

Regarding `Fc1cccc(Cl)c1CCl`, the compound was classed as inactive in test [1], in test [2], in [5], in test [6], in test [7] and in [9]. Further, the AC50 is 100 µM (active) in test [3], 65.3 µM (active) in test [4] and 100 µM (active) in [8].

`CC(O)(CS(=O)(=O)c1ccc(F)cc1)C(=O)Nc1ccc(C#N)c(C(F)(F)F)c1` (centres undefined): the AC50 in test [1] was 3.99 µM (active). Also, the outcome in [2], in [3], in test [4], in test [5], in [6] and in test [7] was inactive. Moreover, the compound was classed as inactive in [8] and in [9].

Regarding `CC1CC(=O)O1` (centres undefined), the compound was called inactive in test [1], in test [2], in test [3], in test [4], in [5] and in [6]. The compound was called inactive in test [7], in test [8] and in [9].

Consider `[Cl][Sn]([c]1ccccc1)([c]1ccccc1)[c]1ccccc1`, for which the call in [1], in test [10], in test [6] and in test [8] was inactive. Moreover, the results for the AC50 in [2], in [7] and in [9] were 0.0117 µM (active), 0.251 µM (active) and 1.13 µM (active), respectively.

Consider `O=S(=O)(C(Cl)(Cl)Cl)C(Cl)(Cl)Cl`, for which the AC50 in test [1] was 11.1 µM (active); in test [3] it was 11.1 µM (active); in test [4], 11.1 µM (active); in test [5], 16.8 µM (active); in test [7] it was 16.9 µM (active); in test [8], 7.46 µM (active). Further, the result in test [2], in test [6] and in [9] was inactive.

Turning to `CCCCCCCCCCCCCl`, the call in test [1], in test [2], in [3], in [4], in test [5] and in [6] was inactive. The outcome in [7], in test [8] and in test [9] was inactive.

Take `Brc1c(Br)c(Br)c(Oc2c(Br)c(Br)c(Br)c(Br)c2Br)c(Br)c1Br`: the call in test [1], in test [2], in [3], in test [4], in test [5] and in test [6] was inactive. The call in [7], in test [8] and in test [9] was inactive.

Consider `Cc1cccc(OP(=O)(Oc2cccc(C)c2)Oc2cccc(C)c2)c1`, for which, in test [1], the AC50 was 1.32 µM (active). Moreover, the call in [2], in test [3], in test [4], in [5], in test [6] and in test [7] was inactive. Moreover, in test [8], the result was inactive.

For the compound `Brc1ccc(Br)cc1`, the result in test [1], in test [2], in [10], in [4], in test [5] and in test [6] was inactive. Besides, the call in test [7], in test [8] and in [9] was inactive.

As for `CC(=O)CN(CC(C)=O)N=O`, the compound was classed as inactive in test [1], in [2], in test [10], in [4], in test [5] and in [6]. In addition, the result in test [7], in test [8] and in [9] was inactive.

As for `OC[C@@H](O)[C@H]1O[C@@H]2O[C@H](C(Cl)(Cl)Cl)O[C@@H]2[C@H]1O`, the call in test [1], in test [2], in test [3], in test [4], in [5] and in [6] was inactive. Also, the result in test [7], in test [8] and in test [9] was inactive.

For `Cc1ccc2nc3sc(=O)sc3nc2c1`, the AC50 in [1] was 6.36 µM (active); in test [3], 6.58 µM (active); in test [7] it was 43.9 µM (active). In addition, the compound was classed as inactive in [2], in test [4], in test [5], in test [6], in test [8] and in [9].

Consider `O=C(O)COc1ccc(Cl)cc1`, for which the outcome in test [1], in test [2], in test [3], in test [4], in test [5] and in test [6] was inactive. In addition, the compound was classed as inactive in test [7], in test [8] and in [9].

As for `CNC(=O)CSP(=O)(OC)OC`, the outcome in [1], in [2], in [3], in test [4], in test [5] and in test [6] was inactive. Also, the outcome in test [7], in test [8] and in [9] was inactive.

Regarding `N#Cc1ccccc1N`, the AC50 in [1] is 39.4 µM (active). In addition, the compound was classed as inactive in [2], in test [10], in [4], in test [5], in [6] and in test [7]. Also, the result in [8] and in test [9] was inactive.
